This is part of a sample that, as a whole, favours compounds with a hit. Of some 79,000 tested, about 15% had one in any assay. Cut-off read from the data, not from the text of the source: active = growth inhibition above about 70%; inactive = the rest.
What was measured:
[1] = NCI Yeast Anticancer Drug Screen. Data for the rad50 strain (AID 155);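 note: 0% = growth of vehicle-only cultures of the same strain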; settings: S. cerevisiae rad50 strain growth inhibition, active compounds read high; at 50.0 µM unless noted
Method in brief: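 Relative growth inhibition (compound vs vehicle) was measured in yeast with a defined repair-gene alteration.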

[2] = NCI Yeast Anticancer Drug Screen. Data for the mec2-1 strain (AID 157); settings: S. cerevisiae mec2-1 strain, active compounds read high; at 50.0 µM unless noted
Method in brief: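 Each compound was tested on mec2-1 yeast, a strain altered in DNA damage repair or cell cycle control. Growth inhibition is reported relative to vehicle.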

[3] = NCI Yeast Anticancer Drug Screen. Data for the sgs1 mgt1 strain (AID 161);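 note: 0% = growth of cultures given vehicle only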; settings: S. cerevisiae sgs1 mgt1 strain, active compounds read high; at 50.0 µM unless noted
Method in brief: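 Mutant yeast exposed to compound; growth scored against vehicle-only wells.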

[4] = NCI Yeast Anticancer Drug Screen. Data for the cln2 rad14 strain (AID 165);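 note: 0% = growth equal to vehicle treated cultures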; settings: S. cerevisiae cln2 rad14 strain, active compounds read high; at 50.0 µM unless noted
Method in brief: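 Test compounds were added to cln2 rad14 yeast cultures; inhibition of growth was then determined by comparison with vehicle treatment.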

[5] = NCI Yeast Anticancer Drug Screen. Data for the bub3 strain (AID 167); settings: S. cerevisiae bub3 mutant strain, active compounds read high; at 50.0 µM unless noted
Method in brief: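 Screening used yeast with an engineered genetic alteration affecting cell cycle control. Compound-exposed cultures were compared with vehicle cultures, and reduced growth was taken as inhibition.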

[6] = NCI Yeast Anticancer Drug Screen. Data for the mlh1 rad18 strain (AID 175); settings: S. cerevisiae mlh1 rad18 strain growth inhibition, active compounds read high; at 50.0 µM unless noted
Method in brief: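 Inhibition values reflect reduced growth of mutant yeast versus vehicle-treated controls following compound exposure; the mutations affect DNA damage repair.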

Measured: growth inhibition

O=C(O)C1Cc2c([nH]c3ccccc23)CN1 (stereo not given)
inactive: [1] 8.45% | [2] -10.9% | [3] 11.6% | [4] 2.25% | [5] 24.1% | [6] 9.25%

CCN(CC)CCN1CC(=O)N2CCCCN2C(=O)C1
inactive: [1] 17.2% | [2] 4.5% | [3] 14.9% | [4] 13.4% | [5] 7.85% | [6] 10.6%

CCOc1cc(/C=N/NC(=O)c2ccccc2NC(=O)c2ccccc2Cl)ccc1O
inactive: [1] 11.3% | [2] -1.9% | [3] -7.05% | [4] -1.8% | [5] 3.05% | [6] -9.3%

CCCCCC[N+]1([O-])CC[N+]([O-])(CCCCCC)CC1 (stereo not given)
inactive: [1] -6.6% | [2] -7.9% | [3] -1.55% | [4] -43.4% | [5] 0.35% | [6] 7.35%

CCOC(=O)c1c(C)[nH]c(C=O)c1C
inactive: [1] 5.65% | [2] 9.3% | [3] 0.25% | [4] 16.7% | [5] -0.25% | [6] 4.4%

NC(=O)N/N=C/c1ccc([N+](=O)[O-])cc1
inactive: [1] 7.35% | [2] -2.6% | [3] -6.55% | [4] -24.1% | [5] 15.9% | [6] -4.2%

COc1cc(C)cc(C(=O)O)c1
inactive: [1] -1.85% | [2] -3.5% | [3] 7.3% | [4] -52.4% | [5] -10% | [6] -2.7%

O=C1C(=O)c2ccccc2C(O)=C1CN1CCOCC1
inactive: [1] 31.6% | [2] 32.1% | [3] 14.4% | [4] 4.65% | [5] 28% | [6] 8.85%

Nc1ncnc(N)c1NC(=O)c1cccnc1
inactive: [1] 8.7% | [2] -6% | [3] 7.65% | [4] -40% | [5] -2.05% | [6] 5.5%

CC1OC(n2cnc3c(NC(=O)c4ccccc4)ncnc32)C(O)C2OC12 (stereo not given)
inactive: [1] -1.15% | [2] -3.05% | [3] 8.75% | [4] 13.4% | [5] 2.95% | [6] 14.8%

CCOC(=O)/C(F)=C/c1ccc(C#N)cc1
inactive: [1] 29.3% | [2] -19.9% | [3] -4.25% | [4] 3.7% | [5] 8.35% | [6] 15.8%

CC(=O)Nc1snc(C)c1[N+](=O)[O-]
inactive: [1] -4.55% | [2] -0.1% | [3] 6.75% | [4] -8.2% | [5] -2.9% | [6] 0.55%

CC(=O)c1c(C)cc2cc(C)cc(O)c2c1O
inactive: [1] 30.9% | [2] 17.9% | [3] 1.4% | [4] 0.6% | [5] 0.4% | [6] 29.9%

O=C1CC(c2ccccc2)N1c1ccccc1 (stereo not given)
inactive: [1] -17.9% | [2] -34% | [3] -11.3% | [4] -20.6% | [5] -10.9% | [6] -22.8%

COC1CCC(=O)N1CN(C(C)=O)c1ccc(C)cc1 (stereo not given)
inactive: [1] 10.4% | [2] 9.1% | [3] -25.2% | [4] 28.4% | [5] 3.75% | [6] -28.1%

OCCN1CCN=C1Cc1ccccc1
inactive: [1] 4.75% | [2] 11.9% | [3] 8.05% | [4] 14.2% | [5] -2.1% | [6] 29.4%

N=C(N)SCCc1cn2ccccc2n1
inactive: [1] -5.45% | [2] -45.9% | [3] -17.1% | [4] 3.65% | [5] -15.8% | [6] 1.05%

CCOC(=O)c1ccc(NC(=S)NC(=O)C(C)Oc2ccccc2)cc1 (stereo not given)
inactive: [1] -10.9% | [2] 40% | [3] 44.8% | [4] -21.2% | [5] 37.8% | [6] 25.2%

Brc1ccc2c(ccc3c2nnc2ncnn23)c1
inactive: [1] 42.5% | [2] 22.4% | [3] 16.9% | [4] 10.7% | [5] -1.55% | [6] 42.2%

Cc1ccccc1S(N)(=O)=O
inactive: [1] -17.7% | [2] -28.1% | [3] -22.6% | [4] -42.2% | [5] -6.95% | [6] 3.25%
